Screening results deposited in PubChem BioAssay by National Center for Advancing Translational Sciences (NCATS).
HepG2 viability: qHTS for Inhibitors of TGF-b: Cytotox Counterscreen; HepG2 CAGA-GFP viability, ATP luminescence, 18 h; 410,000 compounds, 0.76% hits; Potency, µM (doses to about 46.1 µM), actives largely listed as cytotoxic; AID 588856, 2011
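HepG2 CAGA-GFP cells (1000/well, DMEM with 1% FBS) received compound, then TGF-beta at 500 pg/mL final, and were incubated 18 hours at 37 degrees C. Viability was read by CellTiter-Glo luminescence. Media-only wells were set as complete cell-killing and DMSO as no toxicity.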
TDP1 cell CPT: qHTS for Inhibitors of human tyrosyl-DNA phosphodiesterase 1 (TDP1): qHTS in cells in presence of CPT; chicken DT40 Tdp1-/-;hTDP1 cells + 20 nM CPT, ATP luminescence, 48 h; Potency, µM (doses to about 46.2 µM), actives largely listed as inhibitors; 420,000 compounds, 12% hits; note: nearly all actives have a fitted effect of over 55% in size
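Cell growth measured by CellTiter-Glo luminescence after a minimum 48 h, 37 C compound exposure with 20 nM CPT in Tdp1-knockout DT40 cells stably expressing hTDP1, seeded 400/well; qHTS titration format.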
TDP1 cell noCPT: qHTS for Inhibitors of human tyrosyl-DNA phosphodiesterase 1 (TDP1): qHTS in cells in absence of CPT | DT40 Tdp1-/- hTDP1 cells, no CPT, ATP luminescence, 48 h | Potency, µM (titrated, usually from 46.2 µM), actives largely listed as inhibitors | 420,000 compounds, 15% hits | AID 686978, 2013; note: nearly all actives have a fitted effect of over 55% in size
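Cells were dispensed at 400 per well, compounds added by pin tool, plates incubated ≥48 hr at 37 °C, then CellTiter-Glo added for 30 min at room temperature before luminescence reading. Line: DT40 Tdp1-/- complemented with hTDP1; camptothecin omitted.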
TGFb SMAD3 inh: qHTS for Inhibitors of TGF-b; Potency, µM (doses to about 46.1 µM), most hits filed as inhibitors; AID 588855, 2011; 410,000 compounds, 1.2% hits; HepG2 CAGA-GFP TGF-b/SMAD3 reporter, GFP fluorescence, 18 h; TGF-beta stimulated, 500 pg/mL final; note: nearly all actives have a fitted effect of over 65% in size
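Per well, imaged GFP fluorescence of HEPG2 CAGA-GFP cells gives the signal; cells get compound, then TGF-beta (500 pg/mL final), 18 h at 37 degrees C; %Activity versus -TGF-beta and +DMSO controls.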
ASM inhibitor: Inhibitors of Secretory Acid Sphingomyelinase (S-ASM): qHTS | Sphingomyelin phosphodiesterase (Homo sapiens), P17405 | placental ASM, HMU-PC fluorogenic substrate, 60 min | Potency, µM (titrated, usually from 57.5 µM), most hits filed as inhibitors | 340,000 compounds, 0.006% hits
Target sequence (P17405 47-631 limits assumed): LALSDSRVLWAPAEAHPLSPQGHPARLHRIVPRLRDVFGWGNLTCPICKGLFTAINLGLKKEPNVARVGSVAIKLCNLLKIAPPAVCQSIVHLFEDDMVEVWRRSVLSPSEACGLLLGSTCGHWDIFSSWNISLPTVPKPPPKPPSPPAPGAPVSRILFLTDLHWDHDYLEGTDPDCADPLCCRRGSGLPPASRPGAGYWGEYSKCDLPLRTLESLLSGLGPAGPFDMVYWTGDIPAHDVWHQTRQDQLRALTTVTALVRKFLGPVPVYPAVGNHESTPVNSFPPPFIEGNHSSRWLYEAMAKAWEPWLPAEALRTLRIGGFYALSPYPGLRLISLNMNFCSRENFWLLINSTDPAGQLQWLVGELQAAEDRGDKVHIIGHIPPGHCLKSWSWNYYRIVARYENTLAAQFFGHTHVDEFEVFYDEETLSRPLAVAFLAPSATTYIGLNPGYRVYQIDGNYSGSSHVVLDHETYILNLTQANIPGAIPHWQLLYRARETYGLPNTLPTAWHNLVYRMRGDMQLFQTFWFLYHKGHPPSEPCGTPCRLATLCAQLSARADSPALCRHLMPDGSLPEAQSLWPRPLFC
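Fluorescence read-out (Ex 386 nm, Em 447 nm) after stopping the reaction at pH 10. Enzyme: ASM from human placenta; substrate HMU-PC0, 9 uM final; 60 min, 37 °C. Compound preincubation 10 min, ambient temperature.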
IL1B secr inh: qHTS for Inhibitors of Inflammasome Signaling: IL-1-beta AlphaLISA Primary Screen; THP-1 LPS/ATP IL-1B secretion, AlphaLISA, 16 h; active compounds read low; activity change, % at 57.5 µM; 360,000 compounds, 4.7% hits; AID 743279, 2014; in the data active = activity change below about -50%; inconclusive = mostly about -30% to -49%
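Secreted IL-1B measured by AlphaLISA bead assay after 16 h compound exposure of THP-1 cells; compounds (final up to 57.5 uM) added 1 h before LPS (250 ng/mL) and ATP (1.25 mM) stimulation; lower signal means less secretion.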
A number is an active result; – = inactive; ? = inconclusive; · = no result given; + = active, no number. In the library only some 19% were active in any assay of this set; here they are far more common. Unless noted, calls come from the whole dose curve; as a rule, active = well fitted curve in the direction sought with a large enough effect; inconclusive = small, poorly fitted or top-dose-only effect, or another doubt; inactive = no such curve, though single readings can be large; an effect the other way counts as inactive or inconclusive.

SMILES	HepG2 viability	TDP1 cell CPT	TDP1 cell noCPT	TGFb SMAD3 inh	ASM inhibitor	IL1B secr inh
COc1cc(NC(=O)c2sc3nc(C)nc(N4CCOCC4)c3c2C)cc(OC)c1OC	–	21µM	12µM	–	–	?
O=C(Nc1ccc(N2CCCC2)cc1)c1ccccc1F	–	10µM	?	–	–	–
CCN1c2ccccc2NC2C1C(C(C)=O)C(=O)N2c1ccc(Cl)cc1 (stereo not given)	–	21µM	16µM	–	–	–
C[C@H](c1ccccc1)N1C[C@@H](COCc2ccccc2)Oc2cc(N3CCC[C@@H]3CO)ccc2S1(=O)=O	·	?	21µM	·	·	–
CC(C)[C@H](NC(=O)C1CCN(S(=O)(=O)c2ccccc2)CC1)C(=O)NCc1ccccc1	–	?	–	–	–	–
CC(C)CCNC(=O)c1ccc(NC(=O)N2CCCCc3ccccc32)cc1	–	–	–	–	·	·
COc1ccc(NC(=O)N2CCN3CCCCC3C2)cc1OC (stereo not given)	–	–	–	–	·	·
Cc1nn(-c2ccccn2)c2c1-c1nc(N3CCOCC3)ncc1CC2	–	18µM	23µM	?	–	–
COc1ccc(CN(CC(O)COCc2ccccc2)S(=O)(=O)c2ccccc2Br)cc1OC (stereo not given)	–	?	16µM	?	–	-64
O=C(Nc1ccccc1NC(=O)NC1CCCCC1)NC1CCCCC1	–	?	?	–	–	-68.9
CC1CCN(C(=O)CSC2=NS(=O)(=O)c3cc(F)ccc3N2)CC1	–	–	–	–	–	–
O=C(Nc1cccc(Cl)c1N1CCOCC1)c1cccs1	–	?	–	–	–	–
CCN(CC)S(=O)(=O)c1ccc(N2CC(C(=O)N3Cc4ccccc4CC3C(N)=O)CC2=O)cc1 (stereo not given)	–	–	–	–	–	–
C/C(=C\C(=S)Nc1ccccc1)Nc1ccc2ccccc2c1	–	18µM	?	?	–	–
CN1CCc2c(sc3c2C(=O)NC(c2ccc(C(C)(C)C)cc2)N3)C1 (stereo not given)	–	?	13µM	–	·	·
CC(C)n1c(SCC(=O)N2c3ccccc3Sc3ccccc32)nc2c1c(=O)n(C)c(=O)n2C	–	21µM	16µM	–	–	–
CCCN(CCC)C(=O)Cn1c(=O)n(-c2ccc(Cl)c(Cl)c2)c(=O)c2c(C)c(C(=O)N(C)C)sc21	–	–	–	–	·	·
Cc1ccc(OCC(=O)OCc2nc3scc(-c4ccccc4)c3c(=O)[nH]2)cc1C	–	–	–	–	–	–
Cc1cccc(C)c1NC(=O)C1C(c2ccc3c(c2)OCO3)=Nc2ccccc2N1C(=O)c1cccc2ccccc12 (stereo not given)	·	6.5µM	7.3µM	·	·	–
Cc1cccc(S(=O)(=O)NC(=O)C2(C)CCN2C(=O)c2ccccc2CCc2ccccc2)c1 (stereo not given)	–	?	+	–	·	–
Cc1cc(C)c(NC(=O)C(=O)NCC(c2cccnc2)N2CCN(c3ccccc3F)CC2)c(C)c1 (stereo not given)	–	14.6µM	14.6µM	–	·	·
O=C(NC1CCCc2ccccc21)C1CCN(c2nnc(-n3cccc3)s2)CC1 (stereo not given)	–	23µM	?	?	–	–
COc1ccccc1C(=O)Nc1nnc(SCc2cc(=O)c3ccccc3[nH]2)s1	–	15µM	15µM	?	·	·
